From PubChem BioAssay
This is a sample that favours compounds with a hit; in the whole collection about 3.1% have one here.
CF NFkB inh – blocks PAF-induced NF-kB reporter in cystic fibrosis cells; inhibition, % at 5 µM; KKLEB NF-kB-GFP reporter, GFP fluorescence overnight; 0.86% of 360,000 active; AID 588850;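 active means at least 50% inhibition at 5 µM, scaled per plate between neutral and stimulator controls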;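 further: PAF is a Pseudomonas aeruginosa culture filtrate used as stimulus; plate controls were PAF-stimulated DMSO wells for no effect and unstimulated DMSO wells for full effect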
ABHD5-PLIN5 inh – blocks binding of human ABHD5 to perilipin-5; inhibition, % at 4 µM; Split G. princeps luciferase complementation, luminescence, 4 h; 0.78% of 360,000 active; AID 602281; Q00G26+Q8WTS1;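 active means inhibition above the mean inhibition across every tested compound plus 3 SD, cut at about 22% in these data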;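 further: 0% = DMSO only wells and the 100% control is not disclosed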
Target sequence (Q00G26 whole entry, looked up): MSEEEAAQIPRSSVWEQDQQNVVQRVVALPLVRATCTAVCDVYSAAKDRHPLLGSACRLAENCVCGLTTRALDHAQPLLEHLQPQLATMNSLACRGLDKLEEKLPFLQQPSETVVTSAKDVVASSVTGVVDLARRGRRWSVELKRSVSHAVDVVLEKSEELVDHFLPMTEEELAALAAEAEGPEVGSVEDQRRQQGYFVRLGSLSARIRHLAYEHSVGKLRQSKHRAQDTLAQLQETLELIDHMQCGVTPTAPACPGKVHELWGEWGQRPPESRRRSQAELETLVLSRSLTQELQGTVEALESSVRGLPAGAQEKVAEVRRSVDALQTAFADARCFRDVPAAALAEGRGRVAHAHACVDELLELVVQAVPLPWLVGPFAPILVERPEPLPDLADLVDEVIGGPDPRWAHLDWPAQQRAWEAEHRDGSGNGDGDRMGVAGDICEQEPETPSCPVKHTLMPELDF
Target sequence (Q8WTS1 whole entry, looked up): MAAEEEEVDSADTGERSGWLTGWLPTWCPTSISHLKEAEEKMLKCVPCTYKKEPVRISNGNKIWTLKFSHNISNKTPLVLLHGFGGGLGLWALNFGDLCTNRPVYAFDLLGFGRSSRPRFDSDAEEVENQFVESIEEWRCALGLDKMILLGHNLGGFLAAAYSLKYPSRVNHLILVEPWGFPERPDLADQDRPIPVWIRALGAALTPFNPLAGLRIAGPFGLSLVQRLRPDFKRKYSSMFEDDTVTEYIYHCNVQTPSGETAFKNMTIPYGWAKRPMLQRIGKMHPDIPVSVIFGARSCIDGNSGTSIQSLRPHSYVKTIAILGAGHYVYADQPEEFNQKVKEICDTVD
KKLEB tox – counter-screen for CF NF-kB inhibitors: cytotoxicity | activity change (cytotoxicity), % at 5 µM | 0.36% of 360,000 active | KKLEB CF airway cells viability, ATPlite luminescence, overnight; hits give low values; cells stimulated with P. aeruginosa culture filtrate;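 active means corrected activity change at or below -50% at 5 µM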
Peg3 prom inh – Peg3 promoter activity inhibition; HeLa PEG-Prom luciferase reporter, luminescence, overnight; inhibition, % at 20 µM; 1.7% of 360,000 active;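 active means inhibition of at least 50% at 20 µM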
HIF-2a inh – HIF-2a inhibition; 0.72% of 360,000 active; 786-0 RCC cells HIF-2a reporter, luciferase luminescence, overnight; AID 624352; inhibition, % at 18.8 µM;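 active means inhibition of the luminescence signal of 40% or more relative to plate controls, in a single-dose primary screen at 18.75 µM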
MITF TRPM1 inh – inhibitors of MITF-driven TRPM1 promoter in melanoma cells. SK-MEL-5 TRPM1 promoter luciferase, 24 h. inhibition, % at 12.5 µM. 0.83% of 330,000 active. AID 488899;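 active means mean inhibition across replicates of 60% or more, whatever share of single replicates reaches that level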
The depositor's hits bear a star; nt = no result shown.

SMILES | CF NFkB inh | ABHD5-PLIN5 inh | KKLEB tox | Peg3 prom inh | HIF-2a inh | MITF TRPM1 inh
COc1cc2c(cc1NC(=O)Cc1ccc(C)cc1)oc1ccccc12 | 4.0 | -4.9 | -11.1 | -226.8 | -304.7 | -47.3
O=S(=O)(c1cnc(Cl)c(Br)c1)N1CCc2ccccc21 | -32.1 | -1.8 | 10.3 | 68.9* | 35.6 | 3.2
O=C(CCl)Nc1cc(-c2ccccc2)nn1-c1ccccc1 | -0.3 | -6.1 | -53.5* | 40.6 | -24.6 | 67.0*
Cc1nn(Cc2ccc(Cl)cc2)c(C)c1NC(=O)CSc1nc2c(c(C(F)(F)F)n1)CCc1ccccc1-2 | 3.1 | 2.6 | -11.9 | 14.5 | -0.2 | 2.5
O=C(c1ccc(S(=O)(=O)c2ccccc2Cl)c([N+](=O)[O-])c1)N1CCN(Cc2ccccc2)CC1 | 33.5 | 2.8 | -6.1 | 26.6 | 12.9 | 76.1*
O=C(N/N=C/c1ccc(O)cc1O)c1ccc(NC(=O)C2CCCCC2)cc1 | 33.6 | 6.4 | -12.1 | 62.2* | 9.3 | 67.3*
Nc1c(N(CCC2=CCCCC2)C(=O)COc2ccc([N+](=O)[O-])cc2)c(=O)[nH]c(=O)n1Cc1ccccc1 | 5.9 | 2.1 | -27.3 | 83.7* | 0.5 | 51.2
CCN1/C(=C/c2ccc3cc(C)ccc3[n+]2CC)Sc2ccc3sccc3c21 | -136.7 | 5.2 | 9.7 | 110.7* | 27.4 | 100.1*
Cc1cccn2c(=O)c3cc(S(=O)(=O)c4ccccc4)c(=N)n(Cc4ccco4)c3nc12 | -18.8 | 13.6 | -5.0 | 2.9 | 10.1 | 3.9
Cc1ccc(OCC(=O)Nc2ccc(Cl)cc2)c(-n2nc3ccccc3n2)c1 | 70.3* | -2.4 | -70.4* | 47.5 | -3.5 | -4.2
COc1ccc(OCCn2c(=N)n(CCO)c3ccccc32)cc1 | -6.4 | 0.7 | -2.3 | 9.9 | 3.6 | 5.7
COc1ccc(-c2c[n+](CC(=O)OC3CC(C)CCC3C(C)C)c3n2CCC3)cc1 (centres undefined) | 22.8 | 10.6 | -6.7 | 27.9 | 4.4 | 86.2*
O=C(/C=C/c1ccccc1F)c1ccoc1 | 16.1 | 30.8* | -1.3 | 11.5 | -0.7 | 7.3
Cc1ccc(S(=O)(=O)/N=C2\C=C(Nc3cccc(C(=O)O)c3)C(=O)c3ccccc32)c(C)c1 | 92.5* | -6.7 | -38.1 | -53.0 | -89.2 | 16.7
Cc1occc1C(=O)NNS(=O)(=O)c1ccc([N+](=O)[O-])cc1 | -5.1 | -5.3 | -2.0 | -8.4 | 10.8 | -6.0
O=C1C(Cl)=C(Nc2ccc3cn[nH]c3c2)C(=O)c2ccccc21 | 93.7* | 28.9* | -92.4* | 97.5* | 94.5* | 105.8*
CCCCn1c(N)c(N(C(=O)CSc2nnnn2-c2ccc(C)cc2)C2CCCC2)c(=O)[nH]c1=O | -7.5 | -4.7 | -0.2 | -2.5 | 20.0 | -9.3
CC(=O)NNS(=O)(=O)c1scc(S(=O)(=O)c2ccc(Cl)cc2)c1C | -6.6 | -7.1 | 10.2 | 10.2 | 16.8 | 10.8
O=C1NC(Cc2ccc(O)cc2)c2nc3ccc(Cl)cc3c(=O)n2-c2cc3ccccc3cc21 (centres undefined) | 22.8 | -0.7 | -16.9 | 60.7* | -39.4 | nt
CC1CCCC(NC(=O)CSC2CCCCC2)C1C (centres undefined) | -10.7 | 1.0 | -1.2 | -30.1 | -63.7 | -32.5
CCOC(=O)C(=Cc1ccc2c(c1)OCO2)c1ccccc1 | 16.1 | 1.3 | -24.0 | -30.0 | -77.5 | 3.4
Cc1cccc(NC(=O)Nc2nnc([C@@H]3C[C@H](O)[C@@H](CO)O3)s2)c1 | 18.4 | 4.7 | -6.6 | -21.0 | -58.7 | nt
COc1ccc(S(=O)Cc2ccc(C(=O)N3CCN(C(=O)c4ccco4)CC3)o2)cc1 (centres undefined) | -32.2 | 0.7 | 13.8 | 20.9 | 1.9 | -11.7
CCNC(=O)C1(C)CCN(C(=O)c2ccc(OC)cc2OC)C1 (centres undefined) | 0.3 | 1.0 | 2.8 | 1.9 | 1.5 | nt
CN(C)C(=O)c1ccc2c(c1[N+](=O)[O-])C(=O)c1ccccc1C2=O | 19.0 | -1.6 | -4.2 | -88.4 | -138.0 | -12.7
SMILES | CF NFkB inh | ABHD5-PLIN5 inh | KKLEB tox | Peg3 prom inh | HIF-2a inh | MITF TRPM1 inh
CN(CC(=O)Nc1c(Cl)cccc1Cl)CC(=O)N1CCc2ccccc21 | -11.9 | -5.8 | -5.9 | 22.2 | 5.4 | nt
COc1cc(/C=C2\SC(=N)N(c3ccc(F)cc3)C2=O)ccc1O | 61.8* | 5.0 | -40.0 | 41.9 | 18.8 | -10.9
CCOc1ccc2[nH]c3ncccc3c(=O)c2c1 | -35.9 | -4.4 | 24.6 | -27.9 | -84.2 | -4.0
CC(C)N1CCc2c(sc(NC(=O)c3cc(-c4cccs4)nc4ccccc34)c2C(N)=O)C1 | -58.9 | -2.5 | -17.9 | 77.6* | 25.8 | 3.3
CC(=O)Nc1ccc(S(=O)(=O)Nc2ccc3c(c2)OCCO3)cc1Cl | -5.5 | -2.6 | 4.5 | 11.5 | 24.8 | 6.0
Cc1ccc(S(=O)(=O)N(C(=O)c2ccncc2)c2ccc(OC(=O)c3ccncc3)cc2)cc1 | 20.8 | 6.9 | -6.2 | 16.9 | 19.7 | 16.0
Cc1cc(C(=O)NNS(=O)(=O)c2cc(C(=O)O)ccc2Cl)c(C)n1-c1ccccc1 | 8.9 | 7.1 | -14.1 | 39.2 | 64.2* | 33.9
COc1ccc(/C=C/c2nnc(NC(=O)CC(C)C)s2)cc1 | 24.1 | 0.3 | -9.4 | -15.6 | -4.2 | 12.5
CCCN1CCN(C(=O)c2nn(-c3ccc(OC)cc3)c(=O)c3c2c2ccccc2n3C)CC1 | 4.0 | -1.1 | 1.6 | 12.2 | 6.4 | -9.1
O=C(N[C@H]1C/C=C\C[C@@H](CC(=O)N(CCO)Cc2ccccc2)C(=O)NC[C@H](c2ccccc2)OC1=O)OCC1c2ccccc2-c2ccccc21 | -8.8 | 2.7 | -6.6 | 75.1* | 10.3 | nt
COc1ccccc1NC(=O)CON=C(N)CC(=O)NC1CCCCC1 | 7.9 | -5.0 | 7.2 | 4.2 | 8.6 | 1.4
CCN(CC)S(=O)(=O)c1ccc(OC)c(NC(=O)c2cc([N+](=O)[O-])ccc2N2CCOCC2)c1 | -34.5 | -3.0 | 2.8 | 24.8 | 11.2 | nt
NC(Cc1ccccc1)c1csc(NC(=O)Nc2ccccc2Oc2ccccc2)n1 (centres undefined) | 6.6 | -5.7 | -12.8 | 103.6* | 20.2 | nt
NC(N)=Nc1ccc(C=C2C=Cc3ccccc32)cc1 | 0.4 | 6.5 | 0.7 | 104.4* | -128.0 | -2.5
C#CCOCCOCCOCCNc1nc(N2CCN(C(=O)Cn3cc(CCCN=C(N)N)nn3)CC2)nc(N2CCN(C(=O)[C@H]([C@@H](C)CC)n3cc(CCCCN)nn3)CC2)n1 | 17.6 | -3.8 | 2.3 | -8.1 | 5.6 | 3.3
CC(=O)N1c2ccc(Cl)cc2C2C=CCC2C1c1cccc2ccccc12 (centres undefined) | 35.4 | 1.2 | -18.2 | 66.1* | 17.1 | 10.1
CCC1(OC(=O)CN(C)C)C(=O)OCc2c1cc1n(c2=O)Cc2cc3c(N)cccc3nc2-1 (centres undefined) | 31.7 | -7.9 | -55.9* | 38.9 | 13.2 | 66.7*
COC(=O)c1nn(-c2ccc(OC)cc2)c(=O)cc1O | -5.0 | -2.3 | 11.0 | 0.3 | 8.9 | -6.8
